# From PubChem BioAssay (NCI)
# The panel holds about 83,000 compounds, 20% with a hit somewhere; the sample as a whole holds those more often.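 Single-concentration screen, 48 h exposure, 96-well plates. Endpoint: percent growth. Below 10 = active.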 A number with no mark means an inactive call. Activity calls are given as the source filed them.
# Key:
# Experiment in all cases: NCI-60 one-dose screen, 48 h (100 = growth as untreated, 0 = no growth, -100 = all killed)
# NCI-H23 lung = settings: 10 µM unless noted
# NCI-H322M lung = settings: 10 µM unless noted
# HOP-62 NSCLC = settings: 10 µM unless noted
# NCI-H460 lung = settings: 10 µM unless noted
# HOP-92 NSCLC = settings: 10 µM
# A549/ATCC NSCLC = settings: 10 µM unless noted
# 786-0 renal = settings: 10 µM unless noted
# COLO 205 colon = settings: 10 µM unless noted
# DU-145 prostate = settings: 10 µM unless noted
# K-562 leukemia = settings: 10 µM unless noted
# MALME-3M melanoma = settings: 10 µM unless noted
# MDA-MB-231 breast = settings: 10 µM unless noted
# RXF 393 renal = settings: 10 µM unless noted
# SF-268 CNS = settings: 10 µM unless noted
# SF-295 CNS = settings: 10 µM unless noted
# SF-539 CNS = settings: 10 µM unless noted
# UACC-257 melanoma = settings: 10 µM unless noted
# M14 melanoma = settings: 10 µM unless noted
# NCI-H226 lung = settings: 10 µM unless noted
# NCI-H522 lung = settings: 10 µM unless noted
Structure (SMILES),growth (NCI-H23 lung),growth (NCI-H322M lung),growth (HOP-62 NSCLC),growth (NCI-H460 lung),growth (HOP-92 NSCLC),growth (A549/ATCC NSCLC),growth (786-0 renal),growth (COLO 205 colon),growth (DU-145 prostate),growth (K-562 leukemia),growth (MALME-3M melanoma),growth (MDA-MB-231 breast),growth (RXF 393 renal),growth (SF-268 CNS),growth (SF-295 CNS),growth (SF-539 CNS),growth (UACC-257 melanoma),growth (M14 melanoma),growth (NCI-H226 lung),growth (NCI-H522 lung)
CC(=O)Nc1cccc(Nc2nc(N[C@H](C)c3ccccc3)c3ccccc3n2)c1,52.3%,90.3%,72.6%,41.2%,22%,40.7%,54.9%,44.1%,65%,5.94% (active),71.3%,57.8%,-5.79% (active),62.9%,42.3%,73.9%,58.6%,58.7%,,
N#Cc1c(-c2cccs2)cc(-c2cnccn2)nc1SCC(=O)Nc1ccc(Br)cc1,74.8%,88.5%,71.3%,70.6%,98.6%,72.3%,80.9%,96.4%,70%,67.4%,118%,72.2%,19.3%,82.3%,90.2%,93.3%,106%,91.7%,,
CC(C)(O)c1cncc(-c2ccc3ncnc(NCc4ccccc4)c3c2)c1,71.1%,102%,66%,97.6%,,85%,76.3%,113%,62.7%,103%,101%,72.9%,-7.38% (active),65%,85%,85.3%,95.5%,105%,74.8%,
C=C(C)[C@@H]1CC[C@]2(COCCCNCCC#N)CC[C@]3(C)[C@H](CC[C@@H]4[C@@]5(C)CC[C@H](OCCCNCCC#N)C(C)(C)[C@@H]5CC[C@]43C)[C@@H]12,33.4%,105%,75.6%,41.8%,,59.2%,59.8%,61.8%,65%,3.78% (active),72.4%,54.8%,-9.12% (active),55.6%,55.9%,67.5%,61.5%,75.3%,48.8%,
COc1cc(Cn2cc3c(c2)-c2onc(CN4CCCC4)c2CC3)cc(OC)c1OC,86%,90.6%,92.8%,109%,92.3%,100%,99.4%,109%,75.6%,59.9%,66.5%,91.3%,,91.4%,85.8%,92.7%,97.1%,,,84.2%
CN1CCC(n2cc(Nc3ncc4c(=O)n(-c5c(Cl)cccc5Cl)cc(Br)c4n3)cn2)CC1,8.53% (active),41.9%,28%,1.23% (active),,36.2%,20.5%,22.5%,23.1%,6.48% (active),69.5%,22%,-58.3% (active),39.7%,42.4%,5.25% (active),82.1%,35%,,-8.22% (active)
COc1cc(-c2ccc3ncnc(NCc4ccccc4)c3c2)cnc1OC,67%,26.3%,36.2%,69.1%,5.49% (active),38.6%,44.8%,87.6%,24.3%,85.2%,94.9%,41.5%,-18.3% (active),46.5%,55.1%,48.7%,75.7%,86.2%,,
Clc1cccc(/C=N/Nc2nc(N/N=C/c3cccc(Cl)c3Cl)nc(N3CCCCC3)n2)c1Cl,99.7%,90%,98.2%,33.8%,86.2%,55.6%,102%,90.3%,73.4%,78.1%,92.5%,84.2%,112%,86.4%,92.7%,84.3%,100%,,,76.6%
